Only a selection was taken, and hits are over-represented in it overall.
PKA kinase inh: PKA (human) kinase inhibition. PKA Kemptide phosphorylation, Kinase-Glo ATP luminescence. P17612. 0.1% of 65,000 active. inhibition, % at 6 µM;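 active = inhibition above the screen-wide mean inhibition plus 3 SD, cut at about 21% in these data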
ROCK2 blocker: inhibitors of human Rho kinase 2. O75116. purified ROCK2, Kinase-Glo ATP depletion luminescence. inhibition, % at 6 µM. 0.35% of 60,000 active. AID 604;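 active = inhibition above the screen-wide mean inhibition plus 3 SD, cut at about 18% in these data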;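 note: plate controls were DMSO wells for no effect and Y-27632 control wells after no-enzyme background subtraction for full effect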
Target sequence (O75116 whole entry, looked up): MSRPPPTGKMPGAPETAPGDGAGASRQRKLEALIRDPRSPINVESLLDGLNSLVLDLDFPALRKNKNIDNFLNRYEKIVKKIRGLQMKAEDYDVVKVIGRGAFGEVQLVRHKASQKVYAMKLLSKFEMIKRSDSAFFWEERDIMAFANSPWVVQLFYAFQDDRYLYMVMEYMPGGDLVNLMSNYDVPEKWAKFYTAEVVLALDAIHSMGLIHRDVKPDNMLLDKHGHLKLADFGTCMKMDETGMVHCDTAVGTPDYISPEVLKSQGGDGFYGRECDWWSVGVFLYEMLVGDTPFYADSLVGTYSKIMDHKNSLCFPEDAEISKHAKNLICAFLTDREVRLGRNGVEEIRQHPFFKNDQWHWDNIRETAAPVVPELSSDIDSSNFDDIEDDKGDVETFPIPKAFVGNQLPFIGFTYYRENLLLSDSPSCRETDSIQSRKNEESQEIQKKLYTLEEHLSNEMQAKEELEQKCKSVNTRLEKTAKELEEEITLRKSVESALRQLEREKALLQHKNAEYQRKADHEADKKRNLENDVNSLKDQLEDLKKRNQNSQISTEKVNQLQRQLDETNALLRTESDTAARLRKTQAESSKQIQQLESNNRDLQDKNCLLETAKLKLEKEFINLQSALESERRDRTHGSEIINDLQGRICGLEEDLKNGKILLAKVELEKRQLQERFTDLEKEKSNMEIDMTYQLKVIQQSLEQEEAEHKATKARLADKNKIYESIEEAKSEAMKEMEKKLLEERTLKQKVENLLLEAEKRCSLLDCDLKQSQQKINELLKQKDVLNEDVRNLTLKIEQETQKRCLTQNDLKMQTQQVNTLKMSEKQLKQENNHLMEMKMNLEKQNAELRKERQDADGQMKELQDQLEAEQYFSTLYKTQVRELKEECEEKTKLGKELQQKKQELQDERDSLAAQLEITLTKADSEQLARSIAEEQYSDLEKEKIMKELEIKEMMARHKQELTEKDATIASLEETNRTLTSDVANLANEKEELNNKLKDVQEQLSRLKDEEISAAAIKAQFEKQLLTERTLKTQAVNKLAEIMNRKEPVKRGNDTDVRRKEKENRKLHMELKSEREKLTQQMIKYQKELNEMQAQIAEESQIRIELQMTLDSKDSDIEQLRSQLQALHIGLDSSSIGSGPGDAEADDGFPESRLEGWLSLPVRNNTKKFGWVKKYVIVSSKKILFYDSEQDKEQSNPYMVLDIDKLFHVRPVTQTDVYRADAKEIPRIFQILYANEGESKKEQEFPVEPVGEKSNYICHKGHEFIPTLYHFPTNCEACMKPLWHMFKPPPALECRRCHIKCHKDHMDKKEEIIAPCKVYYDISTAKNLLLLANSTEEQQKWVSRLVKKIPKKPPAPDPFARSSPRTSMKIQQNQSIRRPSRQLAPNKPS
D1 mod: allosterically modulates the human D1 dopamine receptor. P21728. HEK293 D1, CRE-luciferase, dopamine EC30 potentiation; actives deviate in either direction. B-score at 10 µM. 5.9% of 58,000 active;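 active = luminescence count or its row- and column-corrected plate score outside the 99.7% band of the plate's sample wells, on either side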
DAT uptake mod: changed human dopamine transporter uptake under cocaine IC80; Q01959; LLC-PK1 hDAT cells, [14C]-dopamine uptake with cocaine IC80; actives deviate in either direction; B-score at 10 µM; 1.3% of 110,000 active; AID 449768;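 active = Z score or B-score, a plate-position-corrected score, falls beyond the plate's 99.7% confidence bounds, in either direction; inactive = both scores lie inside the 99.7% bounds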;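 note: scored against the spread of the other compound wells on the same plate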
D1 mod confirm: D1 receptor (human) allosteric modulation, confirmed. AID 642. shares compounds with D1 mod. 88% of 2,200 active. HEK293 D1 CRE-luciferase, dopamine EC30 potentiation; stronger effect = higher value. luminescence at 10 µM;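 active = luminescence in either of two replicates above the same-plate mean plus 3 SD of the low-dose dopamine control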
D1 no dopamine: secondary test of D1 modulators: activity without dopamine; luminescence at 10 µM; HEK293 D1 CRE-luciferase, luminescence, no dopamine; stronger effect = higher value; shares compounds with D1 mod; 0.8% of 1,900 active; in the data active = luminescence above about 3900
Isoprot counter: isoproterenol response counter-screen activity for D1 modulators | shares compounds with D1 mod | HEK293 D1 CRE-luciferase, isoproterenol EC30 counter-screen | calls only at 10 µM | 63% of 2,200 active;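 active = luminescence in either replicate above plate mean of wells with a partly effective reference agonist dose plus 3 SD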;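 note: isoproterenol raises cAMP through native beta-adrenoceptor Gs so signal bypasses D1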
Starred values were filed as active, the others as inactive; i = inactive; nt = no result given; + = active, no number.

SMILES | PKA kinase inh | ROCK2 blocker | D1 mod | DAT uptake mod | D1 mod confirm | D1 no dopamine | Isoprot counter
Nc1nc(Cl)nc2c1ncn2[C@@H]1O[C@H](CO)[C@@H](O)[C@H]1O | 2 | 8 | 24* | -0.57 | 16252* | 5660* | +
O=C1CC(c2ccccc2)Sc2ccccc2N1 (stereo not given) | 1 | -2 | 26* | -0.59 | 18012* | 1352 | +
Cc1cc(N2CCN(S(=O)(=O)Cc3ccccc3)CC2)n2ncnc2n1 | -1 | 0 | -0.37 | -1.1 | nt | nt | nt
CCOC(=O)CN1C(=N)N(c2nc(NC(C)C)nc(NC(C)C)n2)CC1=O | nt | nt | nt | 1.1 | nt | nt | nt
CCOC(=O)c1sc(C)c2c1NC1(CCCCC1)NC2=O | 12 | 6 | 6.2* | 0.071 | 14036* | nt | +
Cc1cnc(C(=O)Nc2nccs2)cn1 | nt | nt | nt | -0.84 | nt | nt | nt
Cn1c(=O)[nH]c(=O)c2c1nc(N1CCCC1)n2CC(O)COc1ccccc1 (stereo not given) | -4 | 3 | nt | 0.49 | nt | nt | nt
CC(=O)OCC1OC(c2ccccc2)C(OC(C)=O)C(OC(C)=O)C1OC(C)=O (stereo not given) | 0 | 0 | 3.1* | -0.11 | 9036* | 1700 | i
Cc1ccc(C2CC(c3ccccc3C)n3nc(N)nc3N2)cc1 (stereo not given) | 1 | 0 | 5.3* | -0.74 | 6604 | 1668 | i
Cc1cc(C)c2nc(C(F)(F)F)nc(NCCCN3CCOCC3)c2c1 | nt | nt | nt | 0.16 | nt | nt | nt
COc1ccc(OC)c(S(=O)(=O)N2CCC(C(=O)NCCc3ccccc3)CC2)c1 | nt | nt | nt | 0.00025 | nt | nt | nt
COC(=O)c1cc2sccc2n1CC(=O)N1CCCc2ccccc21 | -3 | -7 | 2.5 | -0.56 | nt | nt | nt
S=C(NC1CCCCC1)c1ccc2c(c1)OCO2 | nt | nt | nt | -1.3 | nt | nt | nt
COc1ccc(OC)c2c1sc(=NC(=O)c1ccco1)n2C | 0 | 2 | 3.2* | 1.1 | 13568* | 1564 | +
COc1ccccc1NC(=O)C(NC(=O)OC(C)(C)C)C(C)OCc1ccccc1 (stereo not given) | nt | nt | nt | 0.17 | nt | nt | nt
O=C1NCC(CN(c2ccccc2)c2ccccc2)O1 (stereo not given) | 6 | 4 | 2.9* | -0.045 | 9384* | 1528 | +
O=c1[nH]c(SCc2cccc(Cl)c2)nc2c1CCCC2 | -2 | nt | 1.2 | -0.013 | nt | nt | nt
C=CCc1c(C)nc(SC)nc1Nc1ccc(C(C)=O)cc1 | -4 | 1 | 4.1* | 1.3 | 10112* | 1672 | +
COc1ccc(-c2cc(C(=O)N3CCN(c4ccccn4)CC3)c3ccccc3n2)cc1 | 5 | nt | -3.9 | 0.85 | nt | nt | nt
CCCCCCC1C(C#N)=C(N)OC2=C1C(=O)CC(C)(C)C2 (stereo not given) | 2 | 5 | 3.7* | 0.23 | 12024* | 1864 | +
Cc1nn(Cc2cccc(C(=O)NC34CC5CC(CC(C5)C3)C4)c2)c(C)c1Br | nt | nt | nt | 1.8 | nt | nt | nt
COc1ccc(CN(C2CCCC2)S(=O)(=O)c2ccc(-n3cnnn3)c(OC)c2)cc1OC | 10 | nt | 6.1* | -0.46 | 9100* | 1536 | +
CCOC(=O)CN(C)C(=O)C1CCCN1C(=O)OC(C)(C)C (stereo not given) | nt | nt | nt | -0.3 | nt | nt | nt
OC1CCN(c2c3c(nc4cc(-c5cccc(F)c5)nn24)CCCC3)CC1 | -2 | nt | 7.4* | 1.3 | 17644* | 1772 | +
C#CCNC(=O)C1=C[C@H](c2ccc(C(F)(F)F)cc2)[C@@H](CCCO)[C@H](OCC)O1 | nt | nt | nt | 0.66 | nt | nt | nt
SMILES | PKA kinase inh | ROCK2 blocker | D1 mod | DAT uptake mod | D1 mod confirm | D1 no dopamine | Isoprot counter
CCn1c(Sc2nc(C)nc3scc(-c4cccs4)c23)n[nH]c1=O | 10 | 2 | 8.1* | 3 | 15492* | 1856 | +
CCC(=O)N1CCc2cc(S(=O)(=O)NCCC(=O)NC3CCCc4ccccc43)ccc21 (stereo not given) | -4 | -1 | 3.8* | 0.026 | 8544* | 1768 | i
CSc1nc(-c2ccccc2)nc2c1COC(C)(C)C2 | 7 | -1 | 1 | 0.053 | nt | nt | nt
Cc1cc2n(n1)C(c1ccccc1)Nc1ccccc1-2 (stereo not given) | -3 | -3 | 14* | -0.021 | 14996* | 1724 | +
Cc1cc(Nc2ccc(C)c(Br)c2)n2nc(C)nc2n1 | 5 | 3 | 2.8* | -1 | 7632 | 1564 | i
CC1CCCC(NC(=O)CN(C)S(=O)(=O)c2cccc3cccnc23)C1C (stereo not given) | 3 | 1 | nt | 0.71 | nt | nt | nt
CCOc1ccccc1C1CC(=O)NC(SCC(=O)Nc2nccs2)=C1C#N (stereo not given) | nt | nt | nt | -1.1 | nt | nt | nt
CCOC(=O)c1cc(C#N)c(SCc2ccc(C#N)cc2)nc1C | 7 | 9 | 1.4 | -0.98 | nt | nt | nt
CCn1c(SCC(=O)N2CCN(S(=O)(=O)c3ccccc3)CC2)nnc1-c1cccs1 | 1 | 2 | -1.8 | 0.4 | nt | nt | nt
CCOC(=O)c1cc(C#N)c(N)nc1C | 3 | 2 | 4.6* | -0.67 | 8556* | nt | +

Compound activity deposited in PubChem BioAssay by several laboratories.
